In the supplement of paper PMC10849652:
Of roughly 8,800 targets only a part is listed; those with a hit were picked by preference. About 0.5% of all pairs of compound and target were hits.

Tests used:
Assay in all cases: log2 fold change, soluble protein after heating vs DMSO (PISA); higher = thermal stabilisation; K562 lysate, 10 uM; active = over 0.2 and 3.5 SD of the protein, either way, in both replicates (recomputed)
nilotinib = compound: Cc1cn(-c2cc(NC(=O)c3ccc(C)c(Nc4nccc(-c5cccnc5)n4)c3)cc(C(F)(F)F)c2)cn1 [nilotinib]
In short: (§1)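 K562 pellets were dounce-homogenised in PBS pH 7.4 containing 1 mM MgCl2, and the crude extract, at 1 mg/mL protein, was exposed to 10 μM compound for 30 min. Aliquots were heated for 3 min across 48°C-58°C, pooled, brought to 0.5% NP-40 at 4°C and spun at 21,000xg for 90 min, with the supernatant taken as soluble protein. TMTpro 16plex LC-MS/MS with equalised channel sums quantified that protein. Values are log-two fold changes in thermal stability relative to solvent controls, taken from duplicates.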

[1] = compound: Cc1nc(Nc2n[nH]c3c2CN(C(=O)N[C@H](CN(C)C)c2ccccc2)C3(C)C)c2sccc2n1
In short: as §1

dasatinib = compound: Cc1nc(Nc2ncc(C(=O)Nc3c(C)cccc3Cl)s2)cc(N2CCN(CCO)CC2)n1 [dasatinib]
In short: as §1

[2] = compound: Cc1ncc(-c2ccnc(Nc3ccc(S(C)(=O)=O)cc3)n2)n1C(C)C
In short: as §1

[3] = compound: Cn1cc(-c2ccc3c(c2)CCN3C(=O)Cc2cccc(C(F)(F)F)c2)c2c(N)ncnc21
In short: as §1

quisinostat = compound: Cn1cc(CNCC2CCN(c3ncc(C(=O)NO)cn3)CC2)c2ccccc21 [quisinostat]
In short: as §1

tipifarnib = compound: Cn1cncc1[C@@](N)(c1ccc(Cl)cc1)c1ccc2c(c1)c(-c1cccc(Cl)c1)cc(=O)n2C [tipifarnib]
In short: as §1

[4] = compound: NC(=O)Nc1cc(-c2cccc(F)c2)sc1C(=O)N[C@H]1CCCNC1
In short: as §1

[5] = compound: NC(=O)c1cnc(N[C@@H]2CCCC[C@@H]2N)nc1Nc1cccc(-n2nccn2)c1
In short: as §1

[6] = compound: NC1(c2ccc(-c3nc4ccn5c(=O)[nH]nc5c4cc3-c3ccccc3)cc2)CCC1
In short: as §1

[7] = compound: NCC(=O)Nc1ccc(-n2nc(C(F)(F)F)cc2-c2ccc3c(ccc4ccccc43)c2)cc1
In short: as §1

vorinostat = compound: O=C(CCCCCCC(=O)Nc1ccccc1)NO [vorinostat]
In short: as §1

silmitasertib = compound: O=C(O)c1ccc2c(c1)nc(Nc1cccc(Cl)c1)c1ccncc12 [silmitasertib]
In short: as §1

[8] = compound: O=C1NC(=O)C(c2cnc3ccccn23)=C1c1cn2c3c(cc(F)cc13)CN(C(=O)N1CCCCC1)CC2
In short: as §1

entospletinib = compound: c1cn2cc(-c3ccc4cn[nH]c4c3)nc(Nc3ccc(N4CCOCC4)cc3)c2n1 [entospletinib]
In short: as §1

Measured: log2 fold change

NUF2 (UniProt Q9BZD4)
UniProt Q9BZD4, sequence (Q9BZD4 whole entry, looked up): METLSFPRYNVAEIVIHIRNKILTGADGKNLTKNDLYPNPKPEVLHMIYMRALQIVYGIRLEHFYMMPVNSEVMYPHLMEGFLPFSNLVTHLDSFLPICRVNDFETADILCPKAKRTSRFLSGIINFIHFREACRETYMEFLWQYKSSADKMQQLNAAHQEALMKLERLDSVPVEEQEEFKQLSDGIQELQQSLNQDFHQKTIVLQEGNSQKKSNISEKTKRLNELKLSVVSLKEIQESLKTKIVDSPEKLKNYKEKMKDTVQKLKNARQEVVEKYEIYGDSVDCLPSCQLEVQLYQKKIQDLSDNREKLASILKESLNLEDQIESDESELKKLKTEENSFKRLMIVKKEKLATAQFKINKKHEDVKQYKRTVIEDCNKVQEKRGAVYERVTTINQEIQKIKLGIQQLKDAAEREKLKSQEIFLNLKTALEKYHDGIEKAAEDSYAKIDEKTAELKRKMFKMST
inactive: nilotinib -0.011 | [1] 0.002 | dasatinib -0.044 | [2] -0.005 | [3] 0.017 | quisinostat -0.012 | tipifarnib 0.003 | [4] 0.061 | [5] 0.013 | [6] -0.014 | [7] 0.005 | silmitasertib 0.017 | [8] 0.008 | entospletinib 0.016
active: vorinostat -0.242

NFIC (UniProt P08651)
inactive: nilotinib -0.058 | [1] -0.162 | dasatinib 0.014 | [2] -0.114 | [3] 0.022 | quisinostat -0.072 | tipifarnib 0.014 | [4] 0.029 | [5] 0.098 | [6] 0.016 | [7] 0.063 | vorinostat -0.083 | silmitasertib -0.026 | [8] -0.032 | entospletinib -0.025

OPA1 isoform 2 (UniProt O60313)
inactive: nilotinib 0.026 | [1] -0.008 | dasatinib -0.07 | [2] 0.007 | [3] 0.018 | quisinostat 0.055 | tipifarnib -0.035 | [4] 0.025 | [5] 0.016 | [6] -0.012 | [7] 0.002 | vorinostat 0.014 | silmitasertib 0.027 | [8] 0.009 | entospletinib -0.004

OGT (UniProt O15294)
UniProt O15294, sequence (O15294 whole entry, looked up): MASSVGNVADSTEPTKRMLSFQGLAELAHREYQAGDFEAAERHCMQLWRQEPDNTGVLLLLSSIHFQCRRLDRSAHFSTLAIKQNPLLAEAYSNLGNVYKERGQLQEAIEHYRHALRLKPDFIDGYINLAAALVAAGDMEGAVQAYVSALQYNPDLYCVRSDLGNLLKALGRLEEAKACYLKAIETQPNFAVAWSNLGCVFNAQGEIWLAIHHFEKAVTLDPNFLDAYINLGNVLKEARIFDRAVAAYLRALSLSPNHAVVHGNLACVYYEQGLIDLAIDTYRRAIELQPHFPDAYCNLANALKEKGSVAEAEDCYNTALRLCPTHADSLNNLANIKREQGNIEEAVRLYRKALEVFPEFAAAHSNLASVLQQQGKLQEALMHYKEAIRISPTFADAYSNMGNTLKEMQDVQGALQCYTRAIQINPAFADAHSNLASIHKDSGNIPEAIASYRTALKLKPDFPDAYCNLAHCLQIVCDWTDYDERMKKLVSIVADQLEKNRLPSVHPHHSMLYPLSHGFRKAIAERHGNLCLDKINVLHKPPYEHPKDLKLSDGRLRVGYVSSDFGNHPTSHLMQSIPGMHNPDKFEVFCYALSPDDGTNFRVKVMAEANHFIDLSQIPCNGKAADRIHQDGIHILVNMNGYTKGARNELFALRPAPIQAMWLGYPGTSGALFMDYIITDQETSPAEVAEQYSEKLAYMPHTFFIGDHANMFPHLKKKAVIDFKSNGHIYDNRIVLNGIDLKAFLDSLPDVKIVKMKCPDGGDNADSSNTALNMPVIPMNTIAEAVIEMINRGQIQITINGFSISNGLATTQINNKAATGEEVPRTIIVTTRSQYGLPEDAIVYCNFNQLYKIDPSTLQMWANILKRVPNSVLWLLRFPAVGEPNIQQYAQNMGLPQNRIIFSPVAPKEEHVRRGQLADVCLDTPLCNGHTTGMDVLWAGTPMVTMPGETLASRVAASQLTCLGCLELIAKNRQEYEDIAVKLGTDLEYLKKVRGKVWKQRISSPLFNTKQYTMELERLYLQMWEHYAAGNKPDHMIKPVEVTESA
active: vorinostat -0.42
inactive: nilotinib 0.018 | [1] 0.01 | dasatinib -0.027 | [2] -0.002 | [3] 0.041 | quisinostat -0.067 | tipifarnib -0.012 | [4] 0.026 | [5] 0.009 | [6] -0.023 | [7] 0.002 | silmitasertib 0.035 | [8] 0.045 | entospletinib 0.021

NQO1 (UniProt P15559)
UniProt P15559, sequence (P15559 whole entry, looked up): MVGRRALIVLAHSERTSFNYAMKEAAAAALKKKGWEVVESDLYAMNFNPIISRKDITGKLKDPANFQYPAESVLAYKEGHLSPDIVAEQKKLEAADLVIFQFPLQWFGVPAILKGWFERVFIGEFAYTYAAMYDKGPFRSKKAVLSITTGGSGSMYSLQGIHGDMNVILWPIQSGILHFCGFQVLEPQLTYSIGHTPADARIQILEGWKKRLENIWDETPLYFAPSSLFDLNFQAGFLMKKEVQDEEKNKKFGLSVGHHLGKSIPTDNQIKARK
inactive: nilotinib 0.051 | [1] -0.031 | dasatinib 0.244 | [2] 0.022 | [3] -0.104 | quisinostat 0.021 | tipifarnib 0.042 | [4] 0.042 | [5] -0.027 | [6] 0.056 | [7] 0.008 | vorinostat -0.132 | silmitasertib 0.038 | [8] 0.023 | entospletinib -0.027

NUP98 (UniProt P52948)
UniProt P52948, sequence (P52948 whole entry, looked up): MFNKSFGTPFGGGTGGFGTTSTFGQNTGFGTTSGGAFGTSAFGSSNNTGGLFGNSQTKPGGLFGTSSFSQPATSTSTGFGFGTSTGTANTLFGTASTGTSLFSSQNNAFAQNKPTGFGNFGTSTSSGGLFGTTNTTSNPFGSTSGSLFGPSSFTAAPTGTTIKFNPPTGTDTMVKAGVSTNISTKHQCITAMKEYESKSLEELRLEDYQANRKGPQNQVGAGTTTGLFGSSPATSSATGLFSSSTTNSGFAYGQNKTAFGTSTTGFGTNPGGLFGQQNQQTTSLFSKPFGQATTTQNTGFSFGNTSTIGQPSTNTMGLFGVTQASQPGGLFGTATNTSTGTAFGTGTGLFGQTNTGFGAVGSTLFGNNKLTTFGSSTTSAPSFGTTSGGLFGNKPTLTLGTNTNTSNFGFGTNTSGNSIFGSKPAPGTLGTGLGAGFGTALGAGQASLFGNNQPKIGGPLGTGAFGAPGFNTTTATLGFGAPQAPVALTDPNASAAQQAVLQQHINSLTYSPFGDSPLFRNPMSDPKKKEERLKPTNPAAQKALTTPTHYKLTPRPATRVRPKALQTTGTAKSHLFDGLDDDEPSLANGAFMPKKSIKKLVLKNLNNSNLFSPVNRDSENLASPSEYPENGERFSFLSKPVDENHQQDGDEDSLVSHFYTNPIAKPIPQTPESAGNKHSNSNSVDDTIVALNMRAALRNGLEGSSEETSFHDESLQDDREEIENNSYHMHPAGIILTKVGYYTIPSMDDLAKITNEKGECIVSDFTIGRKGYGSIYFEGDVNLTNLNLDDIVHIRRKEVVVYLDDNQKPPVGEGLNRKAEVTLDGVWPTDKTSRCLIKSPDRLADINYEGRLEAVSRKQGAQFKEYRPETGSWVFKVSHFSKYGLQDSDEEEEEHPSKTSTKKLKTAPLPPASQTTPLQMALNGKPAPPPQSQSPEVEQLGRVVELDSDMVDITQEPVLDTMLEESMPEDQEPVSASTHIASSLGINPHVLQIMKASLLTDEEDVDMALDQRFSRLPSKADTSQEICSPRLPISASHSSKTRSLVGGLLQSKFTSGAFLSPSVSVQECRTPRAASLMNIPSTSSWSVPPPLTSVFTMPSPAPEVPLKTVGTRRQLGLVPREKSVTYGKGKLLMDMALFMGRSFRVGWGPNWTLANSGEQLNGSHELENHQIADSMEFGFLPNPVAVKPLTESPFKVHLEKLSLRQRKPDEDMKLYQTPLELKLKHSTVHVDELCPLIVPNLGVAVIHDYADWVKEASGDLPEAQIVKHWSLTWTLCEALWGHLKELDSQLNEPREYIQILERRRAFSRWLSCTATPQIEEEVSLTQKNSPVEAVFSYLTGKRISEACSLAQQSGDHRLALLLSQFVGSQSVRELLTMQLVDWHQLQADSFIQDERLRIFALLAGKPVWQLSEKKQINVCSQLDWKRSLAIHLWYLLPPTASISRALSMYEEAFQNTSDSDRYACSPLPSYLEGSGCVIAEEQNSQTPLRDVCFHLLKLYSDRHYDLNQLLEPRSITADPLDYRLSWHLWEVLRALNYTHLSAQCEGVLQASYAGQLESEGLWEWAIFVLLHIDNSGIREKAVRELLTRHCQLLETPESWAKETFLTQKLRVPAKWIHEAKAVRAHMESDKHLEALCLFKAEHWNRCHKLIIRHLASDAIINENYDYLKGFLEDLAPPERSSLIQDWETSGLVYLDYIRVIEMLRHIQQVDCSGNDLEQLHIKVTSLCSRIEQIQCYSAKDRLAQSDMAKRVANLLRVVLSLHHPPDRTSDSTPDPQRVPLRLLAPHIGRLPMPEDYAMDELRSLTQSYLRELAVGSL
inactive: nilotinib -0.041 | [1] -0.017 | dasatinib -0.053 | [2] -0.008 | [3] 0.031 | quisinostat -0.049 | tipifarnib -0.12 | [4] 0.055 | [5] -0.002 | [6] 0.003 | [7] 0.021 | silmitasertib 0.001 | [8] 0.001 | entospletinib -0.012
active: vorinostat -0.231

MRPS31 (UniProt Q92665)
inactive: nilotinib -0.005 | [1] -0.002 | dasatinib -0.034 | [2] 0.034 | [3] 0.002 | quisinostat -0.046 | tipifarnib 0.015 | [4] 0.022 | [5] -0.026 | [6] -0.014 | [7] 0.058 | vorinostat 0.021 | silmitasertib -0.046 | [8] -0.001 | entospletinib 0

MXRA7 (UniProt P84157)
UniProt P84157, sequence (P84157 whole entry, looked up): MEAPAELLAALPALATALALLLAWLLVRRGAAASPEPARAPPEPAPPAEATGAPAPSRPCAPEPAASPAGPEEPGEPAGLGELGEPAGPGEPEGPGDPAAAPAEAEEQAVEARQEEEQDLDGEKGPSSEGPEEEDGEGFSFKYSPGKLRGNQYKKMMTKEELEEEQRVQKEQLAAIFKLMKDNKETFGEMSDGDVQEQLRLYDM
inactive: nilotinib -0.307 | [1] 0 | dasatinib 0.03 | [2] -0.202 | [3] -0.034 | quisinostat -0.069 | tipifarnib -0.006 | [4] 0.1 | [5] -0.078 | [6] -0.003 | [7] 0.118 | vorinostat 0.262 | silmitasertib -0.102 | [8] 0.099 | entospletinib 0.021

NUDT4 (UniProt Q9NZJ9)
UniProt Q9NZJ9, sequence (Q9NZJ9 whole entry, looked up): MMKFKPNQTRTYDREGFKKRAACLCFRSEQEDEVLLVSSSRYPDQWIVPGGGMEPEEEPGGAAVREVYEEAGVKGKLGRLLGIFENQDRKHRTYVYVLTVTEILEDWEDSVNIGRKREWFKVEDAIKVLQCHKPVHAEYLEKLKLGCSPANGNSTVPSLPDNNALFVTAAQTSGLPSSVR
inactive: nilotinib 0.115 | [1] -0.03 | dasatinib 0.038 | [2] -0.002 | [3] 0.006 | quisinostat 0.129 | tipifarnib 0.11 | [4] 0.018 | [5] -0.059 | [6] 0.022 | [7] -0.144 | vorinostat -0.162 | silmitasertib 0.028 | [8] 0.03 | entospletinib -0.01

NCAPD2 (UniProt Q15021)
active: vorinostat -0.332
inactive: nilotinib 0.006 | [1] 0.01 | dasatinib -0.037 | [2] -0.001 | [3] 0.031 | quisinostat -0.064 | tipifarnib -0.019 | [4] 0.044 | [5] 0.003 | [6] -0.009 | [7] -0.01 | silmitasertib 0.01 | [8] -0.005 | entospletinib -0.001

OTC (UniProt P00480)
UniProt P00480, sequence (P00480 whole entry, looked up): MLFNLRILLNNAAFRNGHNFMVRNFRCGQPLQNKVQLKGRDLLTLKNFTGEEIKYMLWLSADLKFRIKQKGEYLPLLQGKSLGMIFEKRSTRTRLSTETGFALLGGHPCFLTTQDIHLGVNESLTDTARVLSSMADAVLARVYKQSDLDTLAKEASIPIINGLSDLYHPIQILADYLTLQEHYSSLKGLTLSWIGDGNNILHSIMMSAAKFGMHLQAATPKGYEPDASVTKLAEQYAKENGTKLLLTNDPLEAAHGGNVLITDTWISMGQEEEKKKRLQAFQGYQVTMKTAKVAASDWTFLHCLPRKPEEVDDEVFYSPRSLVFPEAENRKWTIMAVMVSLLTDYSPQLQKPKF
inactive: nilotinib -0.105 | [1] -0.023 | dasatinib -0.347 | [2] -0.159 | [3] 0.106 | quisinostat -0.492 | tipifarnib 0.054 | [4] -0.055 | [5] 0.071 | [6] -0.075 | [7] 0.097 | vorinostat 0.087 | silmitasertib -0.029 | [8] -0.157 | entospletinib -0.028

NOB1 (UniProt Q9ULX3)
inactive: nilotinib 0.018 | [1] -0.026 | dasatinib 0.004 | [2] -0.066 | [3] 0.044 | quisinostat 0.041 | tipifarnib 0 | [4] 0.043 | [5] -0.018 | [6] 0.058 | [7] 0.017 | vorinostat -0.128 | silmitasertib 0.048 | [8] -0.024 | entospletinib 0.024

NCKAP1L (UniProt P55160)
inactive: nilotinib 0.001 | [1] -0.017 | dasatinib -0.034 | [2] 0.072 | [3] 0.005 | quisinostat -0.034 | tipifarnib 0.032 | [4] 0.055 | [5] 0.017 | [6] 0.023 | [7] 0.288 | silmitasertib -0.039 | [8] -0.001 | entospletinib 0.029
active: vorinostat -0.444

MTA1 (UniProt Q13330)
active: vorinostat -0.212
inactive: nilotinib 0.042 | [1] 0.01 | dasatinib -0.023 | [2] 0.033 | [3] 0.005 | quisinostat -0.089 | tipifarnib -0.03 | [4] 0.052 | [5] -0.033 | [6] -0.004 | [7] -0.005 | silmitasertib -0.037 | [8] 0.016 | entospletinib -0.036

NIFK (UniProt Q9BYG3)
UniProt Q9BYG3, sequence (Q9BYG3 whole entry, looked up): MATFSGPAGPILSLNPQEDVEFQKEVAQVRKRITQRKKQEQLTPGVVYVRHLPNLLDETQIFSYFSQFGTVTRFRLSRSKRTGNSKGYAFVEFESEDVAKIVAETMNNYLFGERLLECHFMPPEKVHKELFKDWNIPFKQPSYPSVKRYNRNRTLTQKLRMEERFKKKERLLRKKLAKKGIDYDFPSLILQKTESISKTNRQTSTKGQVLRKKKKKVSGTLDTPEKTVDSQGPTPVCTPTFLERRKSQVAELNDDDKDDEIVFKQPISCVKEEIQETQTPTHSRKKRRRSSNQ
inactive: nilotinib 0.033 | [1] -0.003 | dasatinib -0.012 | [2] 0.035 | [3] -0.01 | quisinostat -0.042 | tipifarnib 0.002 | [4] 0.037 | [5] -0.016 | [6] -0.038 | [7] 0.063 | vorinostat 0.063 | silmitasertib -0.001 | [8] 0.047 | entospletinib 0.044

OTUD7B (UniProt Q6GQQ9)
active: vorinostat 0.331
inactive: nilotinib -0.017 | [1] 0.017 | dasatinib 0.005 | [2] 0.03 | [3] 0.027 | quisinostat -0.252 | tipifarnib 0.05 | [4] 0.142 | [5] 0.026 | [6] -0.095 | [7] 0.044 | silmitasertib -0.038 | [8] 0.194 | entospletinib -0.04

NSL1 (UniProt Q96IY1)
UniProt Q96IY1, sequence (Q96IY1 whole entry, looked up): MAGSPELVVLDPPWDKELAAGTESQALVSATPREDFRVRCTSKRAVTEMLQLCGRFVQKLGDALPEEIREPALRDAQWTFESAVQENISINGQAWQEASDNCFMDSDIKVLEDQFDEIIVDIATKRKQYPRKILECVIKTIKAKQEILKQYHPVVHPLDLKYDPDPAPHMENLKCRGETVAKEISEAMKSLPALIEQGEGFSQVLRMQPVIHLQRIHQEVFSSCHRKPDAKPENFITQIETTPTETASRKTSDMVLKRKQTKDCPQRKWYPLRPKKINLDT
active: vorinostat -0.528
inactive: nilotinib -0.018 | [1] 0.005 | dasatinib -0.01 | [2] -0.014 | [3] 0 | quisinostat -0.009 | tipifarnib 0.024 | [4] -0.003 | [5] 0.01 | [6] -0.007 | [7] -0.012 | silmitasertib -0.022 | [8] -0.005 | entospletinib 0.03

NDUFA4 (UniProt O00483)
UniProt O00483, sequence (O00483 whole entry, looked up): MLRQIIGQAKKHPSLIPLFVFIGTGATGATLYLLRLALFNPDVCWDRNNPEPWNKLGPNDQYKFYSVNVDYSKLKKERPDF
inactive: nilotinib 0.062 | [1] 0.058 | dasatinib 0.043 | [2] 0.16 | [3] -0.007 | quisinostat 0.104 | tipifarnib 0.031 | [4] -0.065 | [5] 0.08 | [6] 0.019 | [7] -0.041 | vorinostat -0.017 | silmitasertib -0.004 | [8] 0.01 | entospletinib -0.029

NUP188 (UniProt Q5SRE5)
inactive: nilotinib 0.025 | [1] -0.003 | dasatinib -0.074 | [2] -0.002 | [3] 0.055 | quisinostat -0.024 | tipifarnib -0.047 | [4] 0.043 | [5] 0.03 | [6] 0.009 | [7] -0.002 | silmitasertib 0.073 | [8] -0.009 | entospletinib -0.003
active: vorinostat -0.36

NUP160 (UniProt Q12769)
active: vorinostat -0.291
inactive: nilotinib 0.014 | [1] -0.025 | dasatinib -0.092 | [2] -0.032 | [3] 0.021 | quisinostat -0.032 | tipifarnib -0.031 | [4] 0.009 | [5] 0.002 | [6] -0.018 | [7] -0.036 | silmitasertib 0.082 | [8] 0.022 | entospletinib 0.009

ORC5 (UniProt O43913)
inactive: nilotinib -0.043 | [1] -0.004 | dasatinib -0.047 | [2] 0.019 | [3] 0.098 | quisinostat -0.107 | tipifarnib -0.004 | [4] 0.098 | [5] 0.047 | [6] -0.073 | [7] 0.023 | silmitasertib 0.072 | [8] 0.011 | entospletinib 0.066
active: vorinostat -0.377
